Assay [1] addresses Mitogen-activated protein kinase 3 (Homo sapiens) (UniProt P27361). The note with it: at 1 µM.
The target of assay [2] is SRSF protein kinase 3 (Homo sapiens) (UniProt Q9UPE1). As to conditions: at 0.1 µM.
Assay [3] has the same target. As to conditions: at 1 µM.
For assay [4], the target named is Mitogen-activated protein kinase 14 (Homo sapiens) (UniProt Q16539). The note with it: at 0.1 µM.
Assay [5] has the same target. As to conditions: at 1 µM.
Assay [6] deals with Mitogen-activated protein kinase 11 (Homo sapiens) (UniProt Q15759). The note with it: at 0.1 µM.
The target is the same in assay [7]. As to conditions: at 1 µM.
The target in assay [8] is T1, Mitogen-activated protein kinase 13 (Homo sapiens) (UniProt O15264).
T1 sequence (whole entry): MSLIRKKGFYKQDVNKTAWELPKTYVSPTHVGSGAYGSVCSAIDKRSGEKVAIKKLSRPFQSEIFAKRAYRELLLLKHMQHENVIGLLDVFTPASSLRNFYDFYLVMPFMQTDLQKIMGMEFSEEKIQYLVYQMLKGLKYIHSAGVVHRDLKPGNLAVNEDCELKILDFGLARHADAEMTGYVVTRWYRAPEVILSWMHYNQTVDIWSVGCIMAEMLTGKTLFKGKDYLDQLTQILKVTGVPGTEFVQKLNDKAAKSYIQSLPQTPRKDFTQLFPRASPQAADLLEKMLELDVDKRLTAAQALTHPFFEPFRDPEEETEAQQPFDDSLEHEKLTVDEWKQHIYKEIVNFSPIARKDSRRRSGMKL
As to conditions: at 0.1 µM.

Assay [9] concerns the target T1, Mitogen-activated protein kinase 13 (Homo sapiens). As to conditions: at 1 µM.
Assay [10] deals with T2, Mitogen-activated protein kinase 12 (Homo sapiens) (UniProt P53778).
T2 sequence (whole entry): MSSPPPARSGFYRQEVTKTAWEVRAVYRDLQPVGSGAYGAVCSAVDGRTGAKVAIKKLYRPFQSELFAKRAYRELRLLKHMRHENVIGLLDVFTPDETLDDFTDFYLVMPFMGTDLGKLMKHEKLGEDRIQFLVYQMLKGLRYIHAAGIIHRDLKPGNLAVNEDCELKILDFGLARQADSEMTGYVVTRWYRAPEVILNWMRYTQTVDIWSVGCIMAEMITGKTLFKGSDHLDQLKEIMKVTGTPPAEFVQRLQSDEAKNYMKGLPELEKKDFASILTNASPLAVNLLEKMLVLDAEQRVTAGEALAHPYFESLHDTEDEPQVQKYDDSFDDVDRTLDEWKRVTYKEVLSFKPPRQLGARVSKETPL
The note with it: at 0.1 µM.

Assay [11] has as its target T2, Mitogen-activated protein kinase 12 (Homo sapiens). The note with it: at 1 µM.
Assay [12] deals with SRSF protein kinase 1 (Homo sapiens) (UniProt Q96SB4). The note with it: at 0.1 µM.
Assay [13] has the same target. The note with it: at 1 µM.
Assay [14] addresses Phosphatidylinositol 4,5-bisphosphate 3-kinase catalytic subunit alpha isoform (Homo sapiens) (UniProt P42336). As to conditions: at 0.1 µM.
Assay [15] shares this target. The note with it: at 1 µM.
The target of assay [16] is T3, Phosphatidylinositol 4,5-bisphosphate 3-kinase catalytic subunit delta isoform (Homo sapiens) (UniProt O00329).
T3 sequence (whole entry): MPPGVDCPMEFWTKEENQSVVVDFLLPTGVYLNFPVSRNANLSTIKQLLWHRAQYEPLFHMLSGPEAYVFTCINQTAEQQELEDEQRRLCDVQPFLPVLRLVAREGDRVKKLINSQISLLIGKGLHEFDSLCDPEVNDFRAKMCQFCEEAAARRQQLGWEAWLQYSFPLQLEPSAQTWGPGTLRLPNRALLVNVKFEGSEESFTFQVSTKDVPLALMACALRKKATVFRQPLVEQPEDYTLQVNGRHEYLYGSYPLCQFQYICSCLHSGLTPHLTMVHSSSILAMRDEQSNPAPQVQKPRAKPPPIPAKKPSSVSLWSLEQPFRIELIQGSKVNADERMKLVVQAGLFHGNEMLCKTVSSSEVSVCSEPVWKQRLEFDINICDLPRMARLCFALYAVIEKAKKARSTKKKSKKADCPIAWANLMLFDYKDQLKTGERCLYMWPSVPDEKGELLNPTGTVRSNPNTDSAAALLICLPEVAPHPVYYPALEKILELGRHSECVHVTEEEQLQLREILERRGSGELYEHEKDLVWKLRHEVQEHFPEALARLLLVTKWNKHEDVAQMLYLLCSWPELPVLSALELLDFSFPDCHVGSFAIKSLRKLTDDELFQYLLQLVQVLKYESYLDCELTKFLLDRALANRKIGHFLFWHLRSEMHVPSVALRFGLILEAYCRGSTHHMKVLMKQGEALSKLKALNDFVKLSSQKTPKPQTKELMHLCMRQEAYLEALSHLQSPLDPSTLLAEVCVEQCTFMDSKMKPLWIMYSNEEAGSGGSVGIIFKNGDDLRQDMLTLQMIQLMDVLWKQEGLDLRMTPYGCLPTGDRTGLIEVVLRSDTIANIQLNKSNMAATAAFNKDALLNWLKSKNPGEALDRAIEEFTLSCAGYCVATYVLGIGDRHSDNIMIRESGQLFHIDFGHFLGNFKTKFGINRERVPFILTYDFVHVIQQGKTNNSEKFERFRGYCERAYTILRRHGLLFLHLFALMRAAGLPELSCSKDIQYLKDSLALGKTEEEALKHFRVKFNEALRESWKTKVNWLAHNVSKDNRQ
The note with it: at 0.1 µM.

Assay [17] addresses T3, Phosphatidylinositol 4,5-bisphosphate 3-kinase catalytic subunit delta isoform (Homo sapiens). The note with it: at 1 µM.
For assay [18], the target named is Phosphatidylinositol 4-kinase beta (Homo sapiens) (UniProt Q9UBF8). As to conditions: at 1 µM.
In assay [19] the target is Sphingosine kinase 1 (Homo sapiens) (UniProt Q9NYA1). As to conditions: at 0.1 µM.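 Further: mean percent inhibition of SPHK1 activity, measured within the GSK PKIS screening panel.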
Assay [20] has as its target Phosphatidylinositol 4-kinase beta (Homo sapiens) (UniProt Q9UBF8). As to conditions: at 0.1 µM.

Sequence of Mitogen-activated protein kinase 11 (Homo sapiens) (Q15759 whole entry): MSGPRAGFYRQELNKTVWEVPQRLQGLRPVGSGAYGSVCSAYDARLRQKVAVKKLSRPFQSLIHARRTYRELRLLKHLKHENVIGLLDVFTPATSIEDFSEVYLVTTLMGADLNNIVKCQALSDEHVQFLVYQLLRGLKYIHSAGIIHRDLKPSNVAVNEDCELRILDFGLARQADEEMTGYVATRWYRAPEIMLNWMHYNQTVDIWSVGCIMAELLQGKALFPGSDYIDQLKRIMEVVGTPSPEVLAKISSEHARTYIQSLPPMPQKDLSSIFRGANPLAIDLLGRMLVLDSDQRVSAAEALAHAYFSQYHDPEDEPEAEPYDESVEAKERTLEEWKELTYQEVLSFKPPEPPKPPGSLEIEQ
Sequence of Phosphatidylinositol 4-kinase beta (Homo sapiens) (Q9UBF8 2-816 limits assumed): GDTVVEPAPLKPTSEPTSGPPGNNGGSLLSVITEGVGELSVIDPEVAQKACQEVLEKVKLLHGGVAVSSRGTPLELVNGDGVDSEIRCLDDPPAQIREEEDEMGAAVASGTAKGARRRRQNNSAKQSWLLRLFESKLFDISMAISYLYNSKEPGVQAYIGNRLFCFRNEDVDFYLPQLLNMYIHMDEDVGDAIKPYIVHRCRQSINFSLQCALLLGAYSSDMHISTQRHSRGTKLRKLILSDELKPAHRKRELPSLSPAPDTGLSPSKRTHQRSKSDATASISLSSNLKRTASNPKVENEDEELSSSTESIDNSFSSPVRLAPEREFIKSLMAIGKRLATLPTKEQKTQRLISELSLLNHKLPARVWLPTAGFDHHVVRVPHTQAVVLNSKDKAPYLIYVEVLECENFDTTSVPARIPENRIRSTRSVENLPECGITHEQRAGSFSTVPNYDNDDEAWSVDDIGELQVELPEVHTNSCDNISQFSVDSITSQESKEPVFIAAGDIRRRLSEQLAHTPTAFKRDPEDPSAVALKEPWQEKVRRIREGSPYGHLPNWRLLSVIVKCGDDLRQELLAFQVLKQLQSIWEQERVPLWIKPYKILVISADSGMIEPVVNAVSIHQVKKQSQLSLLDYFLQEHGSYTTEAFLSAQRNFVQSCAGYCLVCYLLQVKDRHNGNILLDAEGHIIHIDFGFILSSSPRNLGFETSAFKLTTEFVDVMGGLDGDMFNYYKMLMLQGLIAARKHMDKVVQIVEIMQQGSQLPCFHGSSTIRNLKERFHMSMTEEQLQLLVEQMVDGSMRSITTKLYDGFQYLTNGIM
Sequence of Sphingosine kinase 1 (Homo sapiens) (Q9NYA1 whole entry): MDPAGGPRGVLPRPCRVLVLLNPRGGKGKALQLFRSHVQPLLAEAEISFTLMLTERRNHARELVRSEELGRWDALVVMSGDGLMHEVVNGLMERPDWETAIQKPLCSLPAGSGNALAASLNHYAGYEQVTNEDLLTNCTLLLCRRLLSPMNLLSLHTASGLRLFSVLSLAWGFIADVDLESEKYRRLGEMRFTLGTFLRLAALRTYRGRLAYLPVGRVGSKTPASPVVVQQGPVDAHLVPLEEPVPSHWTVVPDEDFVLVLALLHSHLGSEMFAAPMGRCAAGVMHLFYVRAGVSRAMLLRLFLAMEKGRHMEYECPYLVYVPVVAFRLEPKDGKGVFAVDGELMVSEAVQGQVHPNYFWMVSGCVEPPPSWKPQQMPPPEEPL
Sequence of SRSF protein kinase 1 (Homo sapiens) (Q96SB4 whole entry): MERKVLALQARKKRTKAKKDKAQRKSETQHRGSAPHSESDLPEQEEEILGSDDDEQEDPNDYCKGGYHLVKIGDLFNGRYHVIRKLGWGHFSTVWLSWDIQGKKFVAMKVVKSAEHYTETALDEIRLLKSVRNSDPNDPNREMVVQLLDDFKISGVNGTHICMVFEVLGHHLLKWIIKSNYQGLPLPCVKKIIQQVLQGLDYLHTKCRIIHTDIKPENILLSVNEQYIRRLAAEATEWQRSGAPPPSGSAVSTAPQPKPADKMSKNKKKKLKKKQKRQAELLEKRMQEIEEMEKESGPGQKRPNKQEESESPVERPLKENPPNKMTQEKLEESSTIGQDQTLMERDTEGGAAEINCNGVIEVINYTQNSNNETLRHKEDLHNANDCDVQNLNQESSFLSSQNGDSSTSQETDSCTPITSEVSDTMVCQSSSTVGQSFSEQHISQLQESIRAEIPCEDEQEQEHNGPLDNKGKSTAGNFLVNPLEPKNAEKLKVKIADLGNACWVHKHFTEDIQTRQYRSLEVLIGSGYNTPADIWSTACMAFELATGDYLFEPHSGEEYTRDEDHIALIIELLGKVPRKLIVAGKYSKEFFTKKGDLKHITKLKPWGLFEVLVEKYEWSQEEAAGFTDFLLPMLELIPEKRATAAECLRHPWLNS
Sequence of Mitogen-activated protein kinase 14 (Homo sapiens) (Q16539 whole entry): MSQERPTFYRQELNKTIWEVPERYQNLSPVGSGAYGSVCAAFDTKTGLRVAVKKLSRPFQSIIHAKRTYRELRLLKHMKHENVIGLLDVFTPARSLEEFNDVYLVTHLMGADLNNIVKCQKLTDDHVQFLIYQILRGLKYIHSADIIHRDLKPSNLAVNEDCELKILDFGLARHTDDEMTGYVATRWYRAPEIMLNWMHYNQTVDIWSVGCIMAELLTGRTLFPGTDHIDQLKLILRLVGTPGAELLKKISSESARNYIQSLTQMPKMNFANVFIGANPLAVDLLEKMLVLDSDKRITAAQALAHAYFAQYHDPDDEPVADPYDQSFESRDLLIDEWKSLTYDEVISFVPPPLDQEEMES
Sequence of SRSF protein kinase 3 (Homo sapiens) (Q9UPE1 whole entry): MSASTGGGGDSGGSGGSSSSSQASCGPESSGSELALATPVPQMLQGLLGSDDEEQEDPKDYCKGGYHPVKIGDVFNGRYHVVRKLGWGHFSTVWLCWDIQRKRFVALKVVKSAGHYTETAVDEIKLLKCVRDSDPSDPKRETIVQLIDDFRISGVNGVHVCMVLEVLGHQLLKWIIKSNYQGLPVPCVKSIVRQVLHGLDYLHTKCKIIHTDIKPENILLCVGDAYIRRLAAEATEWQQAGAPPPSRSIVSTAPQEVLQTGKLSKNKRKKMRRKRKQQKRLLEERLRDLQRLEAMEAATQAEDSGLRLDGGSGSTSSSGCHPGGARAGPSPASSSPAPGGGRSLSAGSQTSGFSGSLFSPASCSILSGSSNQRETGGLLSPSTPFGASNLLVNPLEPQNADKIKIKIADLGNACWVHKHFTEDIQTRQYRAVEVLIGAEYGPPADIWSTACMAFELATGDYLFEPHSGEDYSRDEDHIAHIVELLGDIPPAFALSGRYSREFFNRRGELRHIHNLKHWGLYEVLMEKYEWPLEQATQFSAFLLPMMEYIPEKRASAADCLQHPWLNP
Sequence of Mitogen-activated protein kinase 3 (Homo sapiens) (P27361 whole entry): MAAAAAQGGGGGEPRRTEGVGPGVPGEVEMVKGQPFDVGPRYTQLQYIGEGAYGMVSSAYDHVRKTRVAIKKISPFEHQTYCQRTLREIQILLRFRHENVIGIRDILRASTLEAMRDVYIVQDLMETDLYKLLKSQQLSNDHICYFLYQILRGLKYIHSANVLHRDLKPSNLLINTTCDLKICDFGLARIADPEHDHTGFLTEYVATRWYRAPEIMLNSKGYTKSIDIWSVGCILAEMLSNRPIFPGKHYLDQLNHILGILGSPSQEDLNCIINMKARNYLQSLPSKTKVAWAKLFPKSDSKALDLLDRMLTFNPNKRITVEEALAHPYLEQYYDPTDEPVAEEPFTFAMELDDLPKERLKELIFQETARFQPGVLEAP
Sequence of Phosphatidylinositol 4,5-bisphosphate 3-kinase catalytic subunit alpha isoform (Homo sapiens) (P42336 whole entry, canonical isoform): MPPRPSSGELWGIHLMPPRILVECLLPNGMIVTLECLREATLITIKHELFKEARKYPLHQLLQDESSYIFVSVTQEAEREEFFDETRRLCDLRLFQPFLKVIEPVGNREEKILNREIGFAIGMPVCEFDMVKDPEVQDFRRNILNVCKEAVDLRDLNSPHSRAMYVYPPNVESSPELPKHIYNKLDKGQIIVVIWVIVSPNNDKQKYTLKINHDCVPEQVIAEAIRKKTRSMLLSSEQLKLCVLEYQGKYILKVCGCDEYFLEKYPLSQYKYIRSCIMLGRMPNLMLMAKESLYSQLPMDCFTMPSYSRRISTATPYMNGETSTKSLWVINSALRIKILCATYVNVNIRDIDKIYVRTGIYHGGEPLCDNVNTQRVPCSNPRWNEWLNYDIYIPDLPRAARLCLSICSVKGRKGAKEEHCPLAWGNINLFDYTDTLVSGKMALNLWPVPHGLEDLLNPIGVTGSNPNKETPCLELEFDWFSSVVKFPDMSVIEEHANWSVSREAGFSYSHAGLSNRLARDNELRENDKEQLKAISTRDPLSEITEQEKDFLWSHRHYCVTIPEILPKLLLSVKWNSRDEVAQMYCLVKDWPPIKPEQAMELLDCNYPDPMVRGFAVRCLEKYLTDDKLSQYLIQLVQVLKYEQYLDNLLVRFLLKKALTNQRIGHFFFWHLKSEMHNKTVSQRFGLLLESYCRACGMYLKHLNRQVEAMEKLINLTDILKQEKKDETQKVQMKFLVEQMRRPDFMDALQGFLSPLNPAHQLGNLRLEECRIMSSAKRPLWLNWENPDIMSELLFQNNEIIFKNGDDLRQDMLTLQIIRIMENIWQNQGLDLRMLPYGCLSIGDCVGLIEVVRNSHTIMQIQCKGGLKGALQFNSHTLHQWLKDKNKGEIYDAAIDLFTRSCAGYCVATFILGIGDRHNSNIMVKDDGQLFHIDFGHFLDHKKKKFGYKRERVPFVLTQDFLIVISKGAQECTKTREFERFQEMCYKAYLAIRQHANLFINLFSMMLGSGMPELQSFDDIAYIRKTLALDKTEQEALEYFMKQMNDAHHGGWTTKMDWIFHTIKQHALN

For `Cc1nnc(-c2ccc(C)c(-c3ccc(C(=O)NCc4ccc(Cl)cc4)cc3)c2)o1`, the inhibition is 3.65% in assay [1]; -1.7% in assay [2]; -0.7% in assay [3]; 9.97% in [4]; 54.2% in assay [5]; 6.73% in assay [6]. In addition, the inhibition is 27.7% in assay [7]; 1.96% in assay [8]; 3.99% in assay [9]; 1.42% in [10]; 3.42% in [11]; -1.29% in assay [12]. Also, the inhibition is -1.82% in assay [13]; 3.66% in assay [14]; 2.48% in [15]; 2.02% in assay [16]; 3.9% in assay [17]; -0.13% in [18]. Also, the inhibition in [19] was 0.23%.

Regarding `NS(=O)(=O)c1ccc(N/N=C2\C(=O)Nc3ccc(C(=O)NCCCn4ccnc4)cc32)cc1`, the inhibition in assay [1] was 15.9%; in [2] it was -1.4%; in assay [3], 0.48%; in [4], 1.52%; in assay [5], 7.84%; in assay [6], 5.07%. For the same compound, the inhibition in [7] is 9.47%; in assay [8], 1.23%; in assay [9], 6.17%; in [10] it was 2.29%; in [11] it was 2.75%; in [12], -0.49%. For the same compound, the inhibition in assay [13] is 2.62%; in [14], 3.67%; in assay [15] it was 4.54%; in [16], 0.52%; in [17], 2.39%; in [18] it was -5.49%. For the same compound, in assay [19], the inhibition turned out to be 14.8%.

Consider `NCc1ccc(-n2c(-c3nonc3N)nc3cnccc32)cc1`, for which the inhibition in assay [1] is 5.64%; in assay [2], -0.85%; in assay [3] it was -1.47%; in assay [4], 4.72%; in assay [5], 10%; in [6], 5.07%. Also, the inhibition in [7] is 11%; in assay [8], 2.2%; in [9] it was 7.37%; in assay [10], 3.52%; in assay [11], 3.74%; in [12], -2.56%. In addition, the inhibition in [13] is -1.45%; in assay [14] it was 4.81%; in assay [15], 4.8%; in assay [16], 3.69%; in assay [17], 6.07%; in assay [18], 5.38%. Moreover, the inhibition in assay [19] was determined as 1.89%.

As to `O=C(Nc1ccc(Oc2ccc3[nH]c(NC(=O)c4ccccc4)nc3c2)cc1)Nc1cc(C(F)(F)F)ccc1F`, the inhibition amounted to 3.58% in assay [1]; 4.8% in [2]; 50.7% in assay [3]; 11.1% in assay [4]; 40% in assay [5]; 5.44% in [6]. In addition, the inhibition in [7] was 32.5%; in assay [8], 1.65%; in [9], 3.87%; in assay [10], -0.11%; in [11], 3.12%; in assay [12], -0.76%. Also, the inhibition was 7.91% in assay [13]; 0.59% in assay [14]; 8.12% in [15]; -0.81% in assay [16]; 8.31% in assay [17]; 1.83% in [20]. The inhibition in assay [18] was -2.27%; in assay [19] it was 0.81%.

For `COc1ccc(-c2ccc3c(NC(=O)C4CC4)n[nH]c3n2)cc1`, the inhibition in assay [1] is 4.66%; in assay [2] it was -1.22%; in [3], 1.44%; in [4], 1.32%; in assay [5] it was 5.28%; in [6] it was 2.79%. Besides, the inhibition was 8.84% in assay [7]; -0.41% in assay [8]; 0.43% in [9]; 1.27% in assay [10]; 0.89% in assay [11]; -0.87% in assay [12]. For the same compound, the inhibition was 1.03% in assay [13]; 1.49% in assay [14]; 0.27% in assay [15]; -0.49% in assay [16]; -0.82% in [17]; -2.64% in assay [20]. For the same compound, the inhibition in assay [18] is -0.19%; in [19] it was 0.68%.

In the case of `CCc1ccc(Oc2nccc(-c3c(-c4ccc(F)cc4)ncn3C3CCNCC3)n2)cc1`, the inhibition was 8.24% in assay [1]; 3.09% in [2]; 0.07% in [3]; -2.85% in assay [12]; -3.81% in assay [13]; 3.74% in [14]. Further, the inhibition in assay [15] turned out to be 3.81%; in [16], 1.87%; in [17], 6.26%; in assay [20], 3.17%; in assay [18], 2.82%; in assay [19], 1.33%.

Turning to `Cc1ccc(C(=O)NC(C)C)cc1-c1ccc(C(=O)NCC2CC2)cc1`, the inhibition in assay [1] was -0.93%; in assay [2], 1.71%; in [3], -0.59%; in assay [6], 4.42%; in [7] it was 37%; in assay [8], -4.48%. In addition, the inhibition was -4.39% in [9]; -2.72% in [10]; -1.93% in assay [11]; 1.33% in [12]; 30.8% in assay [13]; -2.38% in assay [14]. Besides, the inhibition in assay [15] is -1.61%; in assay [16], -1.08%; in assay [17], -1.45%; in assay [20], -3.91%; in assay [18], -3.13%; in [19], -0.6%.

For the origin of these results see ChEMBL document CHEMBL1961873, “Compounds: GSK PKIS; Assays: Nanosyn kinase panel” (2012).
